# Measured values reported in PubChem BioAssay (Tox21).
# Inconclusive results are not listed. A call without a number means that no potency is given here. Active and inactive are the calls of the source. Unless noted, calls come from the whole dose curve; as a rule, active = well fitted curve in the direction sought with a large enough effect in the repeat runs; inconclusive = weak or mixed curves; inactive = no such curve, though single readings can be large; an effect the other way counts as inactive or inconclusive.
# Legend:
# [1] = qHTS assay for small molecule agonists of the p53 signaling pathway (AID 651631; calls by dose curve; note: nearly all actives have a fitted effect of over 15% in size; note: potency is the fitted concentration of half-maximal effect)
# Summary of the method: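 Quantitative high-throughput format: 4,000 p53RE-bla HCT-116 cells/well, 5 h pre-incubation, 16 h compound exposure at 37 °C, 2 h room-temperature substrate step, fluorescence intensity measured.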
# [2] = qHTS assay for small molecules that induce genotoxicity in human embryonic kidney cells expressing luciferase-tagged ATAD5 (AID 651632); note: nearly all actives have a fitted effect of over 15% in size; note: potency is the fitted concentration of half-maximal effect
# Summary of the method: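 Increased luciferase signal from ATAD5-tagged reporter cells indicates DNA-damage-driven ATAD5 induction. HEK293T cells are treated for 16 hr at 37C before detection with Amplite.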
# [3] = qHTS assay for small molecules that induce genotoxicity in human embryonic kidney cells expressing luciferase-tagged ATAD5 - cell viability (AID 651634; calls by dose curve; note: nearly all actives have a fitted effect of over 25% in size; note: potency is the fitted concentration of half-maximal effect)
# Summary of the method: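 Cytotoxicity counterscreen in HEK293T cells bearing an ATAD5-luciferase reporter: live-cell protease activity measured by CellTiter-Fluor fluorescence after 15.5 hr compound exposure.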
# [4] = qHTS assay for small molecule disruptors of the mitochondrial membrane potential - cell viability (AID 720634; calls by dose curve; note: nearly all actives have a fitted effect of over 20% in size; note: potency is the fitted concentration of half-maximal effect)
# Summary of the method: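 After overnight attachment at 37 C, HepG2 cells received compound or DMSO vehicle for 1 hr. Viability is then taken from ATP-driven luminescence following a 30 min room-temperature CellTiter-Glo step.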
# [5] = qHTS assay for small molecule disruptors of the mitochondrial membrane potential (AID 720635); note: potency is the fitted concentration of half-maximal effect
# Summary of the method: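 HepG2 cells (2,000/well) attached overnight at 37C, then took compound for 1 hr at 37C, 5% CO2. Mito-MPS dye was added for 30 min; fluorescence was read at 490/535 nm (monomers) and 540/590 nm (aggregates).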
# [6] = qHTS assay to test for compound auto fluorescence at 590 nm (red) in HepG2 cells (AID 720674)
# Summary of the method: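 Compound auto-fluorescence is scored relative to Rose Bengal sodium, measured at 540/590 nm in live HepG2 cultures after 1 hr compound contact (37 C, 5% CO2).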
# [7] = qHTS assay to test for compound auto fluorescence at 535 nm (green) in HepG2 cells (AID 720675)
# [8] = qHTS assay to test for compound auto fluorescence at 460 nm (blue) in HEK293 cells (AID 720678)
# Summary of the method: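 HEK293 cells (2,000 per well, medium with 10% dialyzed FBS) attached for 4-5 hr at 37C, then received compound and stood overnight at 37C, 5% CO2. Blue fluorescence was read at Ex/Em 405/460 nm and expressed relative to triamterene.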
# [9] = qHTS assay to test for compound auto fluorescence at 590 nm (red) in HEK293 cells (AID 720679)
# Summary of the method: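 HEK293 cells (2,000/well, medium with 10% dialyzed FBS) attached for 4-5 hr at 37C, received 23 nL compound and were incubated overnight at 37C, 5% CO2. Red fluorescence was then read at 540/590nm Ex/Em, referenced to Rose Bengal sodium.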
# [10] = qHTS assay for small molecule agonists of the p53 signaling pathway - cell viability (AID 651633; calls by dose curve; note: nearly all actives have a fitted effect of over 30% in size; note: potency is the fitted concentration of half-maximal effect)
# Summary of the method: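 p53RE-bla cells, seeded at 4,000 per well and rested 5 h at 37 C/5% CO2, received compounds in DMSO for 16 h at 37 C. CellTiter-Glo was then added, and luminescence was read after 30 min at room temperature to gauge cytotoxicity.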
Structure (SMILES),Potency [1],Potency [2],Potency [3],Potency [4],Potency [5],outcome [6],outcome [7],Potency [8],outcome [9],Potency [10]
CC[C@]1(O)C[C@H]2CN(CCc3c([nH]c4ccccc34)[C@@](C(=O)OC)(c3cc4c(cc3OC)N(C=O)[C@H]3[C@@](O)(C(=O)OC)[C@H](OC(C)=O)[C@]5(CC)C=CCN6CC[C@]43[C@@H]65)C2)C1,0.0084 µM (active),0.75 µM (active),0.0473 µM (active),inactive,3.76 µM (active),inactive,inactive,inactive,inactive,–
CCCCCCC(C)(C)C(=O)O,inactive,inactive,inactive,inactive,inactive,–,inactive,inactive,inactive,–
CC(C)=CCC1C(=O)N(c2ccccc2)N(c2ccccc2)C1=O,15 µM (active),inactive,–,inactive,–,inactive,inactive,inactive,inactive,21.1 µM (active)
O=C1CCCCCCCCCCOCCCCO1,inactive,inactive,inactive,inactive,inactive,inactive,inactive,inactive,inactive,–
CC(=O)Nc1cc(S(=O)(=O)O)cc2cc(S(=O)(=O)O)c(N=Nc3ccccc3)c(O)c12,inactive,inactive,30.6 µM (active),–,–,inactive,inactive,inactive,inactive,inactive
C[C@@H](O)[C@H]1C(=O)N2C(C(=O)O)=C([C@H]3CCCO3)S[C@H]12,inactive,inactive,–,inactive,inactive,inactive,inactive,inactive,–,–
CCOC(C)=O,inactive,inactive,inactive,inactive,–,inactive,inactive,–,inactive,inactive
CCC1(CO)COCOC1,inactive,inactive,inactive,inactive,–,inactive,inactive,–,inactive,inactive
CC(CO)CO,inactive,inactive,–,inactive,inactive,inactive,inactive,inactive,inactive,inactive
CCCCCCCCN,inactive,inactive,inactive,inactive,inactive,–,inactive,–,inactive,–
O=C(/C=C/c1ccc(O)c(O)c1)O[C@@H]1C[C@@](OC(=O)/C=C/c2ccc(O)c(O)c2)(C(=O)O)C[C@@H](O)[C@@H]1O,inactive,inactive,–,inactive,–,inactive,inactive,inactive,inactive,inactive
CC1(C)S[C@@H]2[C@H](NC(=O)C(c3ccccc3)S(=O)(=O)O)C(=O)N2[C@H]1C(=O)O (stereo partly drawn),inactive,inactive,–,inactive,inactive,inactive,inactive,–,inactive,inactive
O=[N+]([O-])c1ccc(Nc2ccc(Nc3ccccc3)c(S(=O)(=O)O)c2)c([N+](=O)[O-])c1,inactive,inactive,–,inactive,–,inactive,inactive,inactive,inactive,inactive
N#[N+]c1ccc2c(S(=O)(=O)[O-])cccc2c1O,inactive,inactive,–,inactive,–,inactive,inactive,inactive,inactive,inactive
CCC1CO1 (stereo not drawn),inactive,inactive,–,inactive,inactive,inactive,inactive,inactive,inactive,inactive
CCCCCCCC/C=C\CCCCCCCCCCCC(=O)O,inactive,inactive,–,inactive,inactive,inactive,inactive,inactive,–,inactive
CC(C)C[C@H](NC(=O)[C@H](CCc1ccccc1)NC(=O)CN1CCOCC1)C(=O)N[C@@H](Cc1ccccc1)C(=O)N[C@@H](CC(C)C)C(=O)[C@@]1(C)CO1,0.0668 µM (active),0.106 µM (active),0.211 µM (active),inactive,–,–,inactive,inactive,inactive,0.335 µM (active)
O=C=Nc1cccc(C(F)(F)F)c1,inactive,inactive,–,–,2.15 µM (active),inactive,inactive,inactive,–,inactive
CC(C)=CC(=O)C=C(C)C,inactive,inactive,–,inactive,–,inactive,inactive,–,inactive,–
CN1C(=O)N(c2ccccc2Br)Cc2cnc(Nc3ccc4c(c3)OCC(CO)O4)nc21 (stereo not drawn),19.3 µM (active),inactive,–,48.6 µM (active),24.3 µM (active),inactive,inactive,inactive,inactive,–
Cc1cscn1,inactive,inactive,inactive,inactive,–,–,inactive,inactive,inactive,inactive
CO/N=C(/C(=O)N[C@@H]1C(=O)N2C(C(=O)O)=C(COC(N)=O)CS[C@H]12)c1ccco1,inactive,inactive,–,inactive,inactive,–,inactive,–,–,inactive
C=COCC(C)C,inactive,inactive,–,inactive,–,inactive,inactive,inactive,inactive,–
c1cc(N(CC2CO2)CC2CO2)ccc1Cc1ccc(N(CC2CO2)CC2CO2)cc1 (stereo not drawn),24.3 µM (active),15.4 µM (active),–,48.6 µM (active),27.3 µM (active),inactive,inactive,inactive,inactive,inactive
O=c1[nH]ncc2ccccc12,inactive,inactive,–,inactive,inactive,inactive,inactive,inactive,inactive,inactive
